NPSR antagonist – qHTS Assay for Antagonists of the Neuropeptide S Receptor: cAMP Signal Transduction | CHO-NPSR cells, cAMP TR-FRET, antagonist mode | Potency, µM (titrated, usually from 38.3 µM), inactives show at the highest dose activity change, negative = inhibition, most hits filed as inhibitors | Q6W5P4 | 1% of 220,000 active; note: % is set by controls: 0 for no effect and ±100 for the full control effect; nearly all actives have a fitted effect of over 50% in size
IMPase Li inh – qHTS Assay for Identifying the Cell-Membrane Permeable IMPase Inhibitors: Potentiation with Lithium. CHO-M1 cells, IP1 TR-FRET (IP-One), carbachol + lithium. AID 1457, 2008. Potency, µM (top dose mostly 59.4 µM), for the others: at the top dose activity, negative = IMPase inhibition, usual class: inhibitors. 0.35% of 210,000 active;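 note: IP1 builds up when IMPase is blocked and the TR-FRET signal falls; plate controls were basal vehicle for no effect and high inhibitor control for full effect; nearly all actives have a fitted effect of over 50% in size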
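Steps: plate 2000 CHO-M1 cells per well and culture 16–30 h; add compound and lithium; incubate 30 min, 37C; add d2-IP1 tracer and Eu cryptate anti-IP1 antibody in lysis buffer; read after 10 min at room temperature.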
Sfp inh – qHTS Assay for Inhibitors of Bacillus subtilis Sfp phosphopantetheinyl transferase (PPTase). 4'-phosphopantetheinyl transferase ffp (Bacillus subtilis), Q9F4F7. Biochemical Sfp PPTase activity, qHTS. Potency, µM, without a hit: largest response in the series, negative = inhibition, hits mostly inhibitors. 3.5% of 310,000 active. AID 1490, 2009;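 note: the enzyme is Sfp with the accession as filed and its product quenches rhodamine fluorescence; 0% = enzyme reaction without inhibitor and -100% = no enzyme wells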
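With Hepes-Na pH 7.6 buffer containing 10 mM MgCl2, Sfp (15 nM) modified BHQ-2-YbbR (12.5 uM) using rhodamine-CoA (5 uM). Two reads 30 minutes apart at 525/598 nm yielded each well's rate.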
Epigenetic reg – Quantitative High-Throughput Screen for Regulators of Epigenetic Control | Potency, µM (highest dose often 53.9 µM), for inactives: at the top dose GFP activation, actives largely listed as activators | murine LDR cells, GFP reporter derepression, 30 h | 0.2% of 280,000 active; note: % of control where 0% means no effect; nearly all actives have a fitted effect of over 60% in size
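Reporter derepression read as number of fluorescent GFP-positive objects, 20-120 um in size, counted by laser-scanning cytometer. Mouse LDR line with an epigenetically silenced CMV-GFP locus; compound incubation 30 h, 37 C.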
JMJD2E inh – qHTS Assay for Inhibitors of Human Jumonji Domain Containing 2E (JMJD2E) | JMJD2E catalytic domain, FDH-coupled NADH fluorescence (FDH is formaldehyde dehydrogenase) | Potency, µM (highest dose often 57.1 µM), inactives show at the top dose activity change, negative = inhibition, hits mostly inhibitors | 1.6% of 230,000 active; active = well fitted inhibition curve with a large enough effect, not every such curve was filed as active; inconclusive = small, poorly fitted or top-dose-only effect, or another doubt; inactive = no such curve, though single readings can be large or run the other way;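 note: 0% = wells with enzyme and -100% = buffer wells without enzyme; nearly all actives have a fitted effect of over 50% in size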
GCN5L2 inh – qHTS Assay for Inhibitors of GCN5L2 | 0.21% of 390,000 active | Potency, µM (top dose mostly 58.9 µM), for inactives: top-dose activity change, negative = inhibition, most hits filed as inhibitors | Histone acetyltransferase KAT2A (Homo sapiens), Q92830 | GCN5L2 HAT assay, ThioGlo1 CoA-SH fluorescence; note: % is set by controls: 0 for no effect and ±100 for the full control effect
Target sequence (Q92830 whole entry, looked up): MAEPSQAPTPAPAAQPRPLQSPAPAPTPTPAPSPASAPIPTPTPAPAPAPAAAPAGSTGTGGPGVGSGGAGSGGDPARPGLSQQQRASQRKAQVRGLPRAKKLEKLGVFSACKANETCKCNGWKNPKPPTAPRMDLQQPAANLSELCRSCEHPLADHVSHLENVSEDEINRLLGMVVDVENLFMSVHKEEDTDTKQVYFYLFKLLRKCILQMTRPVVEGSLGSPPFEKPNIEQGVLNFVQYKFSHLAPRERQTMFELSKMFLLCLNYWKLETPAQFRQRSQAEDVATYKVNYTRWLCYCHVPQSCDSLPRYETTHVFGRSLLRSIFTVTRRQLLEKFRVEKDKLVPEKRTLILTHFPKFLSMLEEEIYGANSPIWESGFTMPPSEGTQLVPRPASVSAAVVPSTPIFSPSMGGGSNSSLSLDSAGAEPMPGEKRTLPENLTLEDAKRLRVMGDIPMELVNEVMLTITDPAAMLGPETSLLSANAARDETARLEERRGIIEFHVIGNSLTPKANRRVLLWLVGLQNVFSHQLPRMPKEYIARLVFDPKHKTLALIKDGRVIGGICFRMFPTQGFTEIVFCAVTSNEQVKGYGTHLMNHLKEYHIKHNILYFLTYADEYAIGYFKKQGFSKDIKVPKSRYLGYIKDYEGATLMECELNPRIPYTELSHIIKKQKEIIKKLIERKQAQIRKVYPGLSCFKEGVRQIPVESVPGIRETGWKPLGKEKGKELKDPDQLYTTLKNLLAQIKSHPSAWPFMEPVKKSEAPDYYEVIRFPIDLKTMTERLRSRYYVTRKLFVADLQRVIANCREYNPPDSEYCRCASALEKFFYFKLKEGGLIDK
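Fluorescence readout, Ex340nm/Em540nm: ThioGlo1 (50uM final) reacts with free CoA thiol released as 20nM GCN5L2 acetylates H3(1-25) peptide (75uM) using acetyl-CoA (70uM). Compound and enzyme sat 15 min beforehand; 20 min room-temperature reaction.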
The depositor's hits bear a star; u = inconclusive; x = no result shown; ! = repeats disagree; [ ] = dose if it differs, or a comment. The list is not random: actives were taken first. Their share in the collection is about 3.6%. Unless noted, calls come from the whole dose curve; as a rule, active = well fitted curve in the direction sought with a large enough effect; inconclusive = small, poorly fitted or top-dose-only effect, or another doubt; inactive = no such curve, though single readings can be large; an effect the other way counts as inactive or inconclusive. Potency is the fitted concentration of half-maximal effect.

SMILES | NPSR antagonist | IMPase Li inh | Sfp inh | Epigenetic reg | JMJD2E inh | GCN5L2 inh
Oc1c(Br)cc(Br)cc1CNc1cccc2cccnc12 | x | x | 40µM* | x | x | -5%
COC(=O)c1c(C)nc(C)c(C(=O)OC)c1-c1ccccc1[N+](=O)[O-] | x | x | 10% | x | x | -8%
CSc1nc2c(c(=O)[nH]1)CCCC2 | 29%[46.1 µM] | 25%[38.3 µM] | 4% | 1% | 0% | 2%
CCN(CC)c1ccc(NC(=O)c2ccccc2F)cc1S(=O)(=O)Nc1ccccc1OC | -9% | 10% | 14µM* | -2% | 8% | -7%
CC1CC(C)CN(C(=O)c2ccc(-c3ccc([N+](=O)[O-])cc3)o2)C1 (stereo unspecified) | x | x | x | x | x | -24%
O=C(/C=C/c1ccco1)Nc1ccccc1C(=O)O | -39% | -5% | 18µM* | 2% | u | -12%
CCOC(=O)C1=C(CSc2nc(C)ccc2C#N)OC(N)=C(C#N)C1c1cccc(OC)c1OC (stereo unspecified) | u | 11%[38.3 µM] | 14µM* | 0% | u | -13%
COCCn1c(=O)c(-c2cn(C)c3ccccc23)nc2cnc(Oc3cccc(Cl)c3)nc21 | x | -20% | 9% | x | x | -9%
Cc1ccc(S(=O)(=O)NCC(=O)OCC(=O)NCCc2ccccc2)cc1 | x | x | x | x | x | -8%
O=C1c2ccccc2NC(c2cccc([N+](=O)[O-])c2)N1O (stereo unspecified) | x | x | -4% | x | x | -6%
CCN(CC)CCN(C(=O)c1ccc2ncsc2c1)c1nc2cc3c(cc2s1)OCO3 | x | x | 35µM* | x | x | u
Cc1nc2ccccc2nc1SCC(=O)c1ccccc1 | 0% | -13% | 45µM* | -1% | -10% | -24%
Cc1ccc(NC(=O)Cn2c(=S)[nH]c3ccccc32)cc1 | 4% | 0% | 45µM* | 0% | 3% | -7%
CN(C)CCCN(C(=O)c1cc(-c2cccs2)nc2ccccc12)c1nc2c(F)cccc2s1 | x | x | 79µM* | x | x | -5%
CCOCCn1c(SCc2ccc(F)cc2)nc2c1c(=O)[nH]c(=O)n2C | -11%[46.1 µM] | -2%[38.3 µM] | 0% | 0% | 4% | -1%
COc1cc(NC(=O)O[C@@H]2C(=O)c3cc(Br)ccc3O[C@H]2c2ccc3c(c2)OCO3)cc(OC)c1OC | x | 7% | 0% | -1% | -5% | x
Cc1cccc(-c2ocnc2C(=O)Nc2ccccc2NC(=O)c2ccccn2)c1 | x | x | 45µM* | x | x | -4%
O=C(NNc1c2ccccc2nc2ccccc12)c1ccc(O)cc1 | -14% | 50% | -23% | 0% | -1% | -2%
CCCCOC(=O)n1c(=S)oc2cc(Cl)ccc21 | 12%[46.1 µM] | -3%[38.3 µM] | 56µM* | -1% | -3% | -15%
C(=C\c1ccccc1)/C=N/Nc1nc2ccccc2[nH]1 | 14%[46.1 µM] | x | 14µM* | -1% | -6% | -10%
CCn1c2ccc(CC(=O)O)cc2c2cc(CC(=O)O)ccc21 | -4%[46.1 µM] | 5%[38.3 µM] | 21% | 0% | u | -3%
CSCC[C@H](NC(=O)[C@H](CC(C)C)NC(=O)CCNC(=O)[C@@H](NC(=O)[C@H](Cc1ccccc1)NC(=O)[C@H](CO)NC(=O)[C@@H](N)CC(=O)O)C(C)C)C(N)=O | x | x | 3% | x | x | 13%
COc1ccccc1N1CCN(CC2CN3C(=O)N(C)c4ccccc4C3=N2)CC1 (stereo unspecified) | x | 22% | 6% | 0% | x | 22%
CCc1ccc(S(=O)(=O)Nc2cc(SCC(=O)O)c(O)c3ccccc23)cc1 | -12% | 21% | 4µM* | -2% | u | -3%
CCC(Oc1ccccc1)C(=O)N1CCN(Cc2cc(=O)n3nc(-c4cccc(C)c4)sc3n2)CC1 (stereo unspecified) | x | x | x | -2% | x | -1%
SMILES | NPSR antagonist | IMPase Li inh | Sfp inh | Epigenetic reg | JMJD2E inh | GCN5L2 inh
Oc1c(Br)cc(Br)c2cccnc12 | x | 14% | 19% | u | 20µM* | 25%
C=CCN1C=C2C(=O)C(C)(OC(=O)C3CCCC3)C(=O)C=C2C=C1c1ccsc1 (stereo unspecified) | -1% | 10% | -14% | -1% | u | -23%
CCC(C)C(=O)Nc1nnc(-c2cccs2)s1 (stereo unspecified) | -20%[46.1 µM] | -4%[38.3 µM] | 50µM* | 1% | u | -19%
COc1ccccc1C(=O)Nc1cccc(C(=O)OCc2cc(=O)n3c4c(sc3n2)CCCC4)c1 | x | x | x | 5% | x | 0%
OC1c2ccccc2N=C2CCCN21 (stereo unspecified) | x | x | 20% | x | x | 3%
CCOC(=O)CSc1nc2c(sc(=S)n2-c2ccccc2)c(=O)n1-c1ccc(OC)cc1OC | x | x | 32µM* | x | x | -3%
O=C(NC1CCCCC1)C(=S)NCCc1ccccc1 | -25% | 4% | 28µM* | 0% | 1% | -11%
COc1ccc(Cl)cc1/C=C1/C(=O)ON=C1C | x | x | 50µM* | x | x | 28%
Nc1nc(Cl)nc2c1ncn2[C@@H]1O[C@H](COP(=O)(O)OP(=O)(O)OP(=O)(O)O)[C@@H](O)[C@H]1O | x | x | x | x | x | -17%
S=C(NCCN1CCOCC1)N/N=C/c1ccccc1 | -1%[46.1 µM] | 19%[38.3 µM] | -14% | 2% | 2% | 1%
CCOc1ccccc1OCC(=O)Nc1cc2c(cc1C(=O)O)OCCCO2 | x | x | 79µM* | x | x | -1%
Cc1cccc(N2CCN(C(=O)c3cc(S(=O)(=O)N4CCC(C)CC4)cn3C)CC2)c1C | x | x | x | 4% | x | -9%
COc1ccccc1N1CCN(Cc2cc3c(cc2[N+](=O)[O-])OCO3)CC1 | x | x | 8% | x | x | -9%
Nc1nc2c(c(=O)[nH]1)N[C@H](CCNc1ccc(C(=O)O)cc1)CN2 | x | -3% | x | x | x | x
COc1ccc(Cn2c(SCc3cc(C)ccc3C)nc3cc(OC)c(OC)cc3c2=N)cc1 | -23%[46.1 µM] | 23%[38.3 µM] | 3.2µM* | 5% | 3% | -19%
CC(C)CN1C(=O)CC(Sc2ccccc2C(=O)O)C1=O (stereo unspecified) | -1%[46.1 µM] | 16%[38.3 µM] | -5% | 1% | 3% | -7%
COC(=O)\C(C(C)=O)=C(/C=C/C=C/C=C/N(C)C)N(C)C | -3%[46.1 µM] | 2%[38.3 µM] | -18% | -2% | 22µM* | -30%
O=[N+]([O-])c1cccc(N=Cc2sc3ccccc3c2O)c1 | -7% | 15% | 6% | -3% | 28µM* | -15%
